This passage reports inhibition results from PubChem BioAssay AID828 (The Scripps Research Institute Molecular Screening Center, 2007).

Out of some 140,000 compounds screened, about 550 (0.39%) were called active. The sample as a whole holds a higher share of actives than the screen did. A number with no mark means an inactive call. Cut-off read from the data, not from the text of the source: active = inhibition above about 27%; inactive = the rest.

In the assay the target is Galanin receptor type 2 (Homo sapiens) (UniProt O43603). Nature of the assay: blockers of human galanin receptor 2 – cell-based, primary screen (AID 828).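 Note: cells stimulated with galanin 1-16 at roughly its EC80; 0% = agonist challenge control and 100% = basal control without agonist.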 The settings on record: GALR2-expressing cells, antagonist mode; at 4 µM; hits give high values.
Chain of Galanin receptor type 2 (Homo sapiens) (O43603 whole entry, looked up): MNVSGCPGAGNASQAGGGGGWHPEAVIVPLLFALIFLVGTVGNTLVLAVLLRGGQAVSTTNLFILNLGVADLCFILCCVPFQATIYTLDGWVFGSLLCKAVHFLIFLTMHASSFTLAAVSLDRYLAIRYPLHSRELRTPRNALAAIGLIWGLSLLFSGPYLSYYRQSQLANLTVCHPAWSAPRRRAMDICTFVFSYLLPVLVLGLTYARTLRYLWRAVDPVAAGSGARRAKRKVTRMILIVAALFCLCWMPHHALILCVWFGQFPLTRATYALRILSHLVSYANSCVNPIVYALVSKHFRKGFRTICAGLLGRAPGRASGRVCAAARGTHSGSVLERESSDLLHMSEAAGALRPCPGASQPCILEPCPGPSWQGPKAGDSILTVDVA
As a reminder, the inhibition is the change of the read-out against control, counted positive when it falls. `O=C(Cc1ccccc1)NNC1CC(=O)N(c2ccc(Br)cc2)C1=O` (stereo not drawn): the inhibition is -17.6%.

On to `COc1ccc(/C=C(\C#N)C(=O)NCCCn2ccnc2)cc1`, for which the inhibition is 8.04%.

Take `Clc1ccccc1SCc1nc2ccccc2[nH]1`: the inhibition was 7.26%.

With `CCc1cccc(C)c1NC(=O)COC(=O)Cc1ccsc1`, the inhibition was 5.66%.

Take `CSCCC(Nc1ccc(S(=O)(=O)N2CCOCC2)cc1[N+](=O)[O-])C(=O)OCC(=O)N(C(C)C)C(C)C` (stereo not drawn): the inhibition is 0.86%.

As for `CN(C)CCNC(CC(=O)Nc1ccc(Cl)c(Cl)c1)C(=O)O` (stereo not drawn), the inhibition was -5.57%.

`Cc1c(C(=O)Nc2cccc(-c3nnc4n3CCCCC4)c2)oc2ccccc12`: the inhibition was -1.52%.

On to `Cc1nnnn1/C(=C\c1ccccc1)C(=O)OCC(=O)N1CC2(C)CC1CC(C)(C)C2` (stereo not drawn), for which the inhibition is 27.3% (active).

For the molecule `CCc1ccc2c(c1)C1(NN=C(c3ccccc3)S1)C(=O)N2` (stereo not drawn), the inhibition was 28.2% (active).

In the case of `COc1ccc(C2NC(=S)NC3=C2CCc2ccccc23)cc1OC` (stereo not drawn), the inhibition was -4.17%.

Take `COc1cccc(-c2ccc(C#N)c(SCC(=O)NCCc3ccc(Cl)cc3)n2)c1`: the inhibition was 6.63%.

For `CCOC(=O)c1c(NC(=S)NC(=O)/C=C/c2cccs2)sc(C)c1C`, the inhibition is -8.3%.

As for `Cc1ccc(C(=O)N2CC(=O)Nc3ccccc32)o1`, the inhibition is -5.68%.

Regarding `COc1ccc(NC(=O)CN(Cc2ccccc2)S(C)(=O)=O)cc1OC`, the inhibition is -9.1%.

As for `COc1ccc(C(=O)Nc2sc(C)c(C)c2CN2CCOCC2)cc1`, the inhibition was 3.47%.

Take `O=C1C2C3C=CC(C4CC34)C2C(=O)N1c1nccs1` (stereo not drawn): the inhibition is -7.75%.

Turning to `Cc1ccc(NC(=O)NC(=O)N(C2CCCCC2)S(=O)(=O)c2ccccc2)cc1`, the inhibition is 1.91%.

In the case of `COc1ccc(OC)c(/C=C/C(=O)OCC(=O)Nc2ccc3c(c2)OCCO3)c1`, the inhibition is 4.33%.

Take `CN(c1nc2ccccc2n2c(-c3ccco3)nnc12)S(=O)(=O)c1ccccc1`: the inhibition was 3%.

On to `O=C(Nn1c(SCc2ccc([N+](=O)[O-])cc2)nc2ccccc2c1=O)c1ccc(F)cc1`, for which the inhibition is -6.11%.

With `CCN(C(=O)COC(=O)c1cc(NS(=O)(=O)c2ccc(Cl)c([N+](=O)[O-])c2)ccc1O)C1CCCCC1`, the inhibition was -12.1%.

Turning to `COC(=O)[C@H]1Cc2cnoc2C[C@]1(C)C(=O)O`, the inhibition is 13.5%.

On to `COC(=O)c1ccccc1SC1CC(=O)N(c2cccc(C)c2)C1=O` (stereo not drawn), for which the inhibition is 10.2%.

As for `c1ccc(-c2[nH]ncc2-c2nc3ccccc3[nH]2)cc1`, the inhibition is 0.69%.

`C/C(CC1CC(C)(C)OC1=O)=N/Nc1nc(-c2ccccc2)cs1` (stereo not drawn): the inhibition was 7.6%.

Regarding `CCOC(=O)c1cc2c(=O)n3ccccc3nc2n(CC(C)C)c1=NC(=O)c1c(-c2c(F)cccc2Cl)noc1C`, the inhibition was -2.98%.

Turning to `Cc1cc(-c2n[nH]c(=S)n2/N=C/C(Br)=C/c2ccccc2)n[nH]1`, the inhibition is 34.7% (active).

`O=C(NC(Nc1nc2ccc([N+](=O)[O-])cc2s1)(C(F)(F)F)C(F)(F)F)c1ccccc1`: the inhibition is 88.7% (active).

With `O=[N+]([O-])c1cc(S(=O)(=O)N2CCCC2)ccc1NN=C1CCCC1`, the inhibition was -1.82%.

On to `Cc1cccc(N2CCN(C(=O)c3ccccc3NC(=O)C3CCCCC3C(=O)O)CC2)c1` (stereo not drawn), for which the inhibition was 0.78%.

On to `CCOC(=O)C1=C(C)NC(=S)NC1c1cccs1` (stereo not drawn), for which the inhibition is -4.54%.

Take `CCOc1ccc(S(=O)(=O)N(CC(=O)NCC(F)(F)F)Cc2ccco2)cc1`: the inhibition was -7%.

Turning to `O=[N+]([O-])c1ccccc1SNc1ccccn1`, the inhibition was 0.95%.

`Cc1cccc(C(=O)NCC(=O)OCC(=O)N2CC3(C)CC2CC(C)(C)C3)c1` (stereo not drawn): the inhibition is 1.61%.

Turning to `CCCc1cc(=O)oc2c(C)c(O)c(CN3CCCCC3)cc12`, the inhibition is -0.41%.

`O=C(NNC1CC(=O)N(c2cccc(Cl)c2)C1=O)c1cccnc1` (stereo not drawn): the inhibition was -6.86%.

Turning to `O=C(CCc1[nH]c2ccccc2c1Sc1ccccc1)N(CCO)CCO`, the inhibition was -2.04%.

As for `CCCC/C(C)=N/NC(=O)NC1CCCCC1`, the inhibition was 1.57%.

In the case of `COc1ccc(/C=N/OCC(=O)N(Cc2ccccc2)c2ccccc2C(=O)O)cc1`, the inhibition was 2.54%.

Consider `COc1ccccc1OCCC(=O)OCC(=O)NCc1ccccc1`, for which the inhibition is -7.36%.

For `O=C(CC1SC(=Nc2ccccc2)N(Cc2ccccn2)C1=O)Nc1cccc(Cl)c1` (stereo not drawn), the inhibition is -2.96%.

Take `CCc1ccc(C2C(C#N)=C(N)N(N(C)C)C3=C2C(=O)CCC3)s1` (stereo not drawn): the inhibition is -4.14%.

With `O=C(/C=C\c1cn(-c2ccccc2)nc1-c1cccs1)N1CCOCC1`, the inhibition is 13.8%.

For the molecule `O=S(=O)(/N=C(/Nc1ccccc1)c1ccccc1)c1cccs1`, the inhibition was -10.3%.

Turning to `COc1cc(OC)cc(-c2nc3ccccc3c(=O)n2NC(=O)c2cccnc2Cl)c1`, the inhibition was 1.33%.

Consider `N#Cc1ccccc1Sc1ccccc1C(=O)OCC(=O)NC1CCCCC1`, for which the inhibition was -1.21%.

On to `CCOC(=O)/C(=N\Nc1cc(Cl)ccc1Cl)N1CCN(C)CC1`, for which the inhibition was -4.67%.

For `CC(C)(C)c1ccc(C(=O)CSc2ncn[nH]2)cc1`, the inhibition is 4.68%.

As to `O=C(Nn1c(-c2ccccc2)nc2ccccc2c1=O)c1ccc([N+](=O)[O-])cc1`, the inhibition is -0.78%.

As for `CCOc1ccc(NC(=O)Nc2cc(C)ccc2OC)cc1`, the inhibition was 1.77%.

Consider `Nc1nc(CC(=O)CSc2ccc(Cl)cc2)nc(Nc2ccc(F)cc2)n1`, for which the inhibition is 5.35%.

For the molecule `O=C(Oc1ccc([N+](=O)[O-])cc1)c1ccc(Cl)c(S(=O)(=O)N2CCCCC2)c1`, the inhibition was -9.96%.

Take `CC[C@H]1CN2CCc3cc(OC)c(OC)cc3[C@@H]2C[C@@H]1C[C@H]1NCCc2cc(OC)c(OC)cc21`: the inhibition is 95% (active).

For the molecule `COc1ccccc1N1N=C(c2cccs2)CC1c1ccccc1` (stereo not drawn), the inhibition is 32.5% (active).

Turning to `Cc1cc(C(=O)COC(=O)CNC(=O)c2ccc(F)cc2)c(C)n1Cc1ccco1`, the inhibition is 3.46%.

With `CC(C)OCCCNc1ncnc2c1[nH]c1ccc(F)cc12`, the inhibition was 35.1% (active).

On to `COc1cc2c(cc1OC)C(=O)NCC(C)(C)O2`, for which the inhibition was 1.34%.

Consider `COc1ccc(NC(=S)NCC2CCN(c3ccc(OC)cc3)C2)cc1` (stereo not drawn), for which the inhibition was -2.41%.

With `CN(C)c1ccc(-n2cccc2/C=N/n2cnnc2)cc1`, the inhibition is 0.57%.

`COc1ccc(NS(=O)(=O)c2ccc(NC(=O)c3ccc(N(C)S(C)(=O)=O)cc3)cc2)cc1`: the inhibition is 3.65%.

Consider `Cc1ccc(NC(=O)CSCC(=O)NC2CCCCC2)cc1`, for which the inhibition was 4.82%.

For the molecule `COc1ccc(/C=C/C(=O)Nc2ccc3c(c2)OCCO3)cc1OC`, the inhibition is 12.7%.

Consider `COc1ccccc1C(=O)N1CC2(C)CC1CC(C)(C)C2` (stereo not drawn), for which the inhibition was 1.39%.

For `Cc1nc2ccccc2nc(C)c1=NOCc1ccc(Cl)cc1Cl`, the inhibition was 10.4%.

Regarding `CN1c2ccccc2-c2nc3ccccc3n2C1c1ccco1` (stereo not drawn), the inhibition is -6.2%.

As to `CNC(=O)/C(C#N)=C/c1c(F)cccc1Cl`, the inhibition was 20.6%.

As for `C=CCNC(=S)NNC(=O)c1ccc(Br)o1`, the inhibition was 0.37%.

For `CC(C)(C)NC(=O)COC(=O)c1cc(Br)ccc1Cl`, the inhibition was -2.97%.

Consider `Cc1ccc2nc(-c3cccnc3)c(NC3CCCC3)n2c1`, for which the inhibition was 21.2%.

On to `CC(=O)Nc1ccc(NC(=O)C(C)OC(=O)c2ccccc2C(=O)c2ccc(Cl)c([N+](=O)[O-])c2)cc1` (stereo not drawn), for which the inhibition was 25.8%.

On to `CC(=O)NC1C(Oc2ccc(C)cc2)OC2COC(c3ccco3)OC2C1O` (stereo not drawn), for which the inhibition was 11.3%.

As to `S=c1[nH]nc(-c2cccnc2)n1/N=C/C(Cl)=C\c1ccccc1`, the inhibition is 18%.

Take `Cc1cc(Oc2ccc(Cl)cc2)nc(SCC(=O)c2ccccc2)n1`: the inhibition is -1.42%.

On to `Cc1cc(C)nc(SC2CCCCC2NS(=O)(=O)c2ccc(Cl)cc2)n1` (stereo not drawn), for which the inhibition was -14.2%.

As for `CC(=O)N/C(=C/c1ccc(OC(F)F)cc1)C(=O)O`, the inhibition was -1.23%.

With `COc1cc(C(=O)NNC(=O)c2ccc(S(=O)(=O)N3CCCCC3)cc2)cc(OC)c1OC`, the inhibition is 9.59%.

For the molecule `COc1cc(C(=O)NCc2nnc(SCC(=O)Nc3nc4ccc(C)cc4s3)o2)cc(OC)c1OC`, the inhibition was -19.9%.

As for `O=C(CC1NCCNC1=O)Nc1cc(Cl)cc(Cl)c1` (stereo not drawn), the inhibition was -4.41%.

As for `CC(=O)COc1ccc2c(-c3ccccc3)cc(=O)oc2c1`, the inhibition is -10.7%.

In the case of `Cc1ccc(C(=O)NC(=S)Nc2ccc3[nH]c(=O)[nH]c3c2)cc1C`, the inhibition is -6.84%.

As for `COCC(C)NC(=O)c1ccc(Cl)c(Cl)c1` (stereo not drawn), the inhibition is 27.4% (active).

Turning to `COc1ccc(C)cc1NC(=O)c1[nH]c(C)c(C(C)=O)c1C`, the inhibition is 27.2% (active).

For `Cn1c(-c2ccco2)nc2cc3ccccc3cc21`, the inhibition is 29.7% (active).

Turning to `CCN1CN(Cc2ccccc2)CNC1=S`, the inhibition is 3.98%.

Regarding `Clc1ccc(-c2nnc(SCc3nc4ccccc4s3)o2)cc1`, the inhibition was 12%.

With `Cc1ccc(-n2nc(C)c(/C=N/NC(=O)c3cccs3)c2Cl)cc1`, the inhibition was -3.43%.

Turning to `CCOC(=O)/C(N=Nc1cc(C(=O)O)cc(C(=O)O)c1)=C(\O)CCl`, the inhibition is -4.09%.

As for `COc1ccc(NC(=O)COC(=O)c2ccc(NS(=O)(=O)/C=C/c3ccccc3)cc2)cc1`, the inhibition was 9.83%.

For `CC(c1cccnc1)N(CCN(C)C)C(=O)Nc1ccc(Cl)c(Cl)c1` (stereo not drawn), the inhibition was 29.6% (active).

With `COc1ccc(-c2nn(C)c(=O)c3ccccc23)cc1NC(=O)COc1ccccc1`, the inhibition was 2.22%.

As for `Cc1ccc(NC(=S)NC(=O)/C=C/c2ccc(Cl)cc2)cc1`, the inhibition was -8.1%.

Regarding `CC1CCCN(S(=O)(=O)c2ccc(N(C(=O)c3cnccn3)C(C(=O)NC3CCCCC3)c3cccs3)cc2)C1` (stereo not drawn), the inhibition was 8.87%.

With `CCCCN(C)CCC(=O)Nc1ccc(Cl)cc1`, the inhibition was 9.01%.
